How the values were obtained:
Assay in all cases: DAPPL (digital affinity profiling via proximity ligation, sequencing); 10 mM Tris-HCl pH 7.5, 50 mM NaCl, 1 mM DTT, 4% glycerol, room temperature, 30 min; GST-TFs on glutathione beads, 16-mer random dsDNA library, 0.1% formaldehyde crosslink after washing; high values mean tight binding
FEV = molecular target: T1, FEV (Homo sapiens, UniProt Q99581 1-238); conditions: protein: recombinant; tags: N-terminal GST; dsDNA, one strand shown
T1 sequence: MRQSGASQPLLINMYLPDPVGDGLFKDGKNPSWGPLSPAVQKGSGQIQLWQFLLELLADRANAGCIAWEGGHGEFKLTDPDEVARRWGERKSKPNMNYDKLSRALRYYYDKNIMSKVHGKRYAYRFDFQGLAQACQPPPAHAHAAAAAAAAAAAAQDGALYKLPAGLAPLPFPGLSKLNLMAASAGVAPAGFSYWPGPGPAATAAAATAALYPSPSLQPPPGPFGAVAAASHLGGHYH
Outline: (§1)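 In yeast, human transcription factors were expressed with a GST fusion, then pulled down on glutathione beads and given DNA barcodes. Pooled with a tag-only sample, they were exposed to 200 nmole of a 16-mer random double-stranded DNA library (Tris/NaCl/DTT/glycerol buffer, room temperature, 30 min), washed, crosslinked with 0.1% formaldehyde, proximity-ligated using BsaI/T4 ligase for 1 h at 37 °C, PCR-amplified and read on an Illumina NextSeq500. Each hexamer's frequency of reads for a factor, divided by the matching frequency for the tag-only sample, gives the binding signal.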

ETV5 = ETV5 (Homo sapiens, UniProt P41161 1-510); conditions: protein: recombinant; tags: N-terminal GST; dsDNA, one strand shown
Outline: as §1

HSF1 = HSF1 (Homo sapiens, UniProt Q00613 1-529); conditions: protein: recombinant; tags: N-terminal GST; chain copies: 3; dsDNA, one strand shown
Outline: as §1

SPIC = molecular target: T2, SPIC (Homo sapiens, UniProt Q8N5J4 1-248); conditions: protein: recombinant; tags: N-terminal GST; dsDNA, one strand shown
T2 sequence: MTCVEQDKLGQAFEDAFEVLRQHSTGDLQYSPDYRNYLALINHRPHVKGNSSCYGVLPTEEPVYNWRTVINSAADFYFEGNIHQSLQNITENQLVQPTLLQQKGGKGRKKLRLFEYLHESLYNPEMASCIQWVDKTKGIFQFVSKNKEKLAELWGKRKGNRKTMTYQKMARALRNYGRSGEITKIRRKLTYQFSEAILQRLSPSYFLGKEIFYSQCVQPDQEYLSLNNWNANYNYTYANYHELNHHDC
Outline: as §1

ELF4 = ELF4 (Homo sapiens, UniProt Q99607 1-663); conditions: protein: recombinant; tags: N-terminal GST; dsDNA, one strand shown
Outline: as §1

ELK4 = molecular target: T3, ELK4 (Homo sapiens, UniProt P28324-2 1-405); conditions: protein: recombinant; tags: N-terminal GST; dsDNA, one strand shown
T3 sequence: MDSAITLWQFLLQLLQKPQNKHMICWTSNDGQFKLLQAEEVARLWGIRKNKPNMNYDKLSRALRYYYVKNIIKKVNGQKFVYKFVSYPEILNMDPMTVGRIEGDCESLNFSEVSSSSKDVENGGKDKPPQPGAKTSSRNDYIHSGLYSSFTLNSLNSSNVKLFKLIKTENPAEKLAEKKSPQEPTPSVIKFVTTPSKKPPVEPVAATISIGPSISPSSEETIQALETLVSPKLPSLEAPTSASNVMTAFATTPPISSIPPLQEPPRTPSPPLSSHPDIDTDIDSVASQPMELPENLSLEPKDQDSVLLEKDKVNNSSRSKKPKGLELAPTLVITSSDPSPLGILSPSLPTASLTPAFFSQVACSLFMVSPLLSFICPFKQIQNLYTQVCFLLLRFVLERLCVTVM
Outline: as §1

ETV2 = molecular target: T4, ETV2 (Homo sapiens, UniProt O00321 1-342); conditions: protein: recombinant; tags: N-terminal GST; dsDNA, one strand shown
T4 sequence: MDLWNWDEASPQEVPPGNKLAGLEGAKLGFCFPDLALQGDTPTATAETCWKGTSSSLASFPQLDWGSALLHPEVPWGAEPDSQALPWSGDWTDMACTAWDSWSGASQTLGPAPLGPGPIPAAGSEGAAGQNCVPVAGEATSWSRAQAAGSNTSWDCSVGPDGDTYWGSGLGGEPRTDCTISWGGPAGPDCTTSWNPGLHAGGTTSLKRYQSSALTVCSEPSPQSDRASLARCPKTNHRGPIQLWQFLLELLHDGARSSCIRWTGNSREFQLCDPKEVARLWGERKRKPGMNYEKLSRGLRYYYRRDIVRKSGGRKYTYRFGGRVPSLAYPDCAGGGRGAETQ
Outline: as §1

ELF3 = molecular target: T5, ELF3 (Homo sapiens, UniProt P78545 1-371); conditions: protein: recombinant; tags: N-terminal GST; dsDNA, one strand shown
T5 sequence: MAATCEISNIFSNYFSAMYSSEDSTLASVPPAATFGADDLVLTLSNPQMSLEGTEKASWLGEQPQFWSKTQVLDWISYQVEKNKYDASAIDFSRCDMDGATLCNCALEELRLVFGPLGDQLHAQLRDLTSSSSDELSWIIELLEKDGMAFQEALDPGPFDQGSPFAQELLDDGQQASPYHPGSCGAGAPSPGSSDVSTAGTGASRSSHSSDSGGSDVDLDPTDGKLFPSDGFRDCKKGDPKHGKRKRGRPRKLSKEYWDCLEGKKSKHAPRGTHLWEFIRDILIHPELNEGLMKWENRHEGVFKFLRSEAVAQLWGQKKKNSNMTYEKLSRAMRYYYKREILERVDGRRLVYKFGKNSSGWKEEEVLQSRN
Outline: as §1

CRX = CRX (Homo sapiens, UniProt O43186 1-299); conditions: protein: recombinant; tags: N-terminal GST; dsDNA, one strand shown
Outline: as §1

ETV1 = ETV1 (Homo sapiens, UniProt P50549 1-477); conditions: protein: recombinant; tags: N-terminal GST; dsDNA, one strand shown
Outline: as §1

ERF = molecular target: T6, ERF (Homo sapiens, UniProt P50548 1-548); conditions: protein: recombinant; tags: N-terminal GST; dsDNA, one strand shown
T6 sequence: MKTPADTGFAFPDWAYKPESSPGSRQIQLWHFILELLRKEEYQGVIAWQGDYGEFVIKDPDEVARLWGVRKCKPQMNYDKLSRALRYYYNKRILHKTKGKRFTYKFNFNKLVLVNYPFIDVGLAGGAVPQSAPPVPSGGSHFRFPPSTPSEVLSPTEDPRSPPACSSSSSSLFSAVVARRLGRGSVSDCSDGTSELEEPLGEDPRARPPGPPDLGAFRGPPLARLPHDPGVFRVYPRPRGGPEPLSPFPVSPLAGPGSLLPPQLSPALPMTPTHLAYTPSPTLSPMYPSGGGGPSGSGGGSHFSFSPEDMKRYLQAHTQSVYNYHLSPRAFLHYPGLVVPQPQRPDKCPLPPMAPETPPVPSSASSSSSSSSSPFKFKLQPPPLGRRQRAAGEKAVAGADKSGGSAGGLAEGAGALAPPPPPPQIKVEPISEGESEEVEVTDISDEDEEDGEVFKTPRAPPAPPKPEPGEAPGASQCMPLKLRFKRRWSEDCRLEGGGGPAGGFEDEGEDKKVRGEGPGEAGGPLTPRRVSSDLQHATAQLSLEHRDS
Outline: as §1

ETV3L = molecular target: T7, ETV3L (Homo sapiens, UniProt Q6ZN32 1-361); conditions: protein: recombinant; tags: N-terminal GST; dsDNA, one strand shown
T7 sequence: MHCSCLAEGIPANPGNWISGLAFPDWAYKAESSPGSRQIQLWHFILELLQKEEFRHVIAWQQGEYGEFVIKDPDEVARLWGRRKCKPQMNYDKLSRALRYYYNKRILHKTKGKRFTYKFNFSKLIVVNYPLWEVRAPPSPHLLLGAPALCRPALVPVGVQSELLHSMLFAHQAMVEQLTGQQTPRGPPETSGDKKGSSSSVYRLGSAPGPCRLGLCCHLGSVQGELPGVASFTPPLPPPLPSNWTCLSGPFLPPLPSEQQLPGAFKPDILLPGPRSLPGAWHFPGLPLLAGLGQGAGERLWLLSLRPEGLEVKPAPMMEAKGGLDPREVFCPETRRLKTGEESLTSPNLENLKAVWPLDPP
Outline: as §1

ETS2 = molecular target: T8, ETS2 (Homo sapiens, UniProt P15036 1-469); conditions: protein: recombinant; tags: N-terminal GST; dsDNA, one strand shown
T8 sequence: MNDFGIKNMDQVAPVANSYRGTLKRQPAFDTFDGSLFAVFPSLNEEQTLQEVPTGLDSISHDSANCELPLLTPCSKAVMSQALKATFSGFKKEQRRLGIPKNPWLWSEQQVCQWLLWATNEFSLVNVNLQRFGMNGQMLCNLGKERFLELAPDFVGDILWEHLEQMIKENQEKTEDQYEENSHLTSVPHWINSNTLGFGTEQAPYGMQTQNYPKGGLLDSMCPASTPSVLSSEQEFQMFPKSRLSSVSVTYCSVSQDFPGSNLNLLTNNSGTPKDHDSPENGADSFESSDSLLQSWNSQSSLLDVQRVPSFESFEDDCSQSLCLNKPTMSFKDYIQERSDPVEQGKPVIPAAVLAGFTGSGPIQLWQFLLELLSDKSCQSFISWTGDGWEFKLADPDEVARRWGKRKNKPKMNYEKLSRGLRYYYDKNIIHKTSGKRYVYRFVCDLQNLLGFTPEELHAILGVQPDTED
Outline: as §1

SPDEF = molecular target: T9, SPDEF (Homo sapiens, UniProt O95238 1-335); conditions: protein: recombinant; tags: N-terminal GST; dsDNA, one strand shown
T9 sequence: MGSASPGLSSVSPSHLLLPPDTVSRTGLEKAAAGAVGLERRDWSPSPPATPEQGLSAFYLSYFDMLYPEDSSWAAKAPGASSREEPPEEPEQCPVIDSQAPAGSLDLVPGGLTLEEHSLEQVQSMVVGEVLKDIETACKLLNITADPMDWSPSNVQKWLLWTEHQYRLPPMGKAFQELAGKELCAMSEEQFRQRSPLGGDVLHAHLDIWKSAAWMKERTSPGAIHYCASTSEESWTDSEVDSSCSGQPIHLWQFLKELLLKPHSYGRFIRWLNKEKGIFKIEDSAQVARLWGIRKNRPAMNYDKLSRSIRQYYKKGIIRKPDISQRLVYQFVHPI
Outline: as §1

ETV7 = molecular target: T10, ETV7 (Homo sapiens, UniProt Q9Y603 1-341); conditions: protein: recombinant; tags: N-terminal GST; dsDNA, one strand shown
T10 sequence: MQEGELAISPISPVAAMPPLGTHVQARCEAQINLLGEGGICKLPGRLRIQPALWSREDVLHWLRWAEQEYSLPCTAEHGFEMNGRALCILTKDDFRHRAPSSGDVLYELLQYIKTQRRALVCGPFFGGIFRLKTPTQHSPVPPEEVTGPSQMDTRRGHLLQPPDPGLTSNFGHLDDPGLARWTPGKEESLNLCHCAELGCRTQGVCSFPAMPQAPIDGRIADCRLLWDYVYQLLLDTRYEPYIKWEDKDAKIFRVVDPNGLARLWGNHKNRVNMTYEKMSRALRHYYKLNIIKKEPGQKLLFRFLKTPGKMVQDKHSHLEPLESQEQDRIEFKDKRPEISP
Outline: as §1

ELF5 = molecular target: T11, ELF5 (Homo sapiens, UniProt Q9UKW6-2 1-255); conditions: protein: recombinant; tags: N-terminal GST; dsDNA, one strand shown
T11 sequence: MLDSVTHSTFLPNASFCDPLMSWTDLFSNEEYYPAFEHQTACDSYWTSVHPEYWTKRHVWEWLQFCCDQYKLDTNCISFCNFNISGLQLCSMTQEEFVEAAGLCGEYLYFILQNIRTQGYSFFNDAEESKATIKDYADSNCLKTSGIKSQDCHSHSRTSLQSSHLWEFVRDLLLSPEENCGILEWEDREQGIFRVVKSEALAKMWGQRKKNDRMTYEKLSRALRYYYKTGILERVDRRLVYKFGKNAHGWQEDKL
Outline: as §1

ETV3 = molecular target: T12, ETV3 (Homo sapiens, UniProt P41162-2 1-143); conditions: protein: recombinant; tags: N-terminal GST; dsDNA, one strand shown
T12 sequence: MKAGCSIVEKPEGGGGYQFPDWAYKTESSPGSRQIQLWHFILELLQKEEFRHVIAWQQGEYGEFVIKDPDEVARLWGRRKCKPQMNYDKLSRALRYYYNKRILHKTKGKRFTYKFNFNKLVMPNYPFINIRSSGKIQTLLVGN
Outline: as §1

ETV6 = ETV6 (Homo sapiens, UniProt P41212 1-452); conditions: protein: recombinant; tags: N-terminal GST; dsDNA, one strand shown
Outline: as §1

ETV5, sequence (P41161 whole entry): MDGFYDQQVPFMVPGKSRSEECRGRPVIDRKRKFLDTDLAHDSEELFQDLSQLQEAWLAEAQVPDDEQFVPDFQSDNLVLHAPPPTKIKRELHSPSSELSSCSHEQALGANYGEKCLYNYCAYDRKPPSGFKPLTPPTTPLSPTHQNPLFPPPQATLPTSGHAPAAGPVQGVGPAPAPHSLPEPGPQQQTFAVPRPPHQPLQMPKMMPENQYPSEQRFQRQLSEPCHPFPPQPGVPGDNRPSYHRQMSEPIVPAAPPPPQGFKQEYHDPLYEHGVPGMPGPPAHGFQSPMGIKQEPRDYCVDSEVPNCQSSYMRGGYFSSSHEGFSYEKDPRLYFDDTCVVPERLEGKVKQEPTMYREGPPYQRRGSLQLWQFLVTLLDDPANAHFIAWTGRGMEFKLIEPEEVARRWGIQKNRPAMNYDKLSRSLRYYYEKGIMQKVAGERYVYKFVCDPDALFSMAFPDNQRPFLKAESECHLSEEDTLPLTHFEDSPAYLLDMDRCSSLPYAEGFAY
CRX, sequence (O43186 whole entry): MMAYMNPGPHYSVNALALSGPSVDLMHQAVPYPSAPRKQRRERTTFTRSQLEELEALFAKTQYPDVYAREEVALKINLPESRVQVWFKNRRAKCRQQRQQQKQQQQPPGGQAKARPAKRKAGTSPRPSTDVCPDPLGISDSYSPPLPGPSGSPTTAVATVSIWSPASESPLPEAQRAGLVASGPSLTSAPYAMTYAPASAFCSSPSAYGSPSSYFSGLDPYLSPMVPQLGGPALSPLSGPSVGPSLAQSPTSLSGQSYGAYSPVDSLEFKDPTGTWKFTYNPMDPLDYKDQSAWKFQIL
ETV1, sequence (P50549 whole entry): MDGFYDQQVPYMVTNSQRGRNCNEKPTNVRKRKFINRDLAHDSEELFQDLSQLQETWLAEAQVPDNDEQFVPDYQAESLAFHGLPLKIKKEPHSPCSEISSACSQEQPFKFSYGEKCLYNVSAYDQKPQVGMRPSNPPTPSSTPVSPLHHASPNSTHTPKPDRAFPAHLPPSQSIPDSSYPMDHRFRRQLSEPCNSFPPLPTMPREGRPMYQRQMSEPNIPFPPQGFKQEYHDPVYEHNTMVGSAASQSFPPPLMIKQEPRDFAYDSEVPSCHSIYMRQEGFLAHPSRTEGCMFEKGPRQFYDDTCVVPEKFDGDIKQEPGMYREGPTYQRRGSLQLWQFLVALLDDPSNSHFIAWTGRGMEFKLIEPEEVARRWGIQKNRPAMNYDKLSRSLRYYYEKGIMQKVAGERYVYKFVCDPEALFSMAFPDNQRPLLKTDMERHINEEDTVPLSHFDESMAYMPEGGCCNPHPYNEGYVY
HSF1, sequence (Q00613 whole entry): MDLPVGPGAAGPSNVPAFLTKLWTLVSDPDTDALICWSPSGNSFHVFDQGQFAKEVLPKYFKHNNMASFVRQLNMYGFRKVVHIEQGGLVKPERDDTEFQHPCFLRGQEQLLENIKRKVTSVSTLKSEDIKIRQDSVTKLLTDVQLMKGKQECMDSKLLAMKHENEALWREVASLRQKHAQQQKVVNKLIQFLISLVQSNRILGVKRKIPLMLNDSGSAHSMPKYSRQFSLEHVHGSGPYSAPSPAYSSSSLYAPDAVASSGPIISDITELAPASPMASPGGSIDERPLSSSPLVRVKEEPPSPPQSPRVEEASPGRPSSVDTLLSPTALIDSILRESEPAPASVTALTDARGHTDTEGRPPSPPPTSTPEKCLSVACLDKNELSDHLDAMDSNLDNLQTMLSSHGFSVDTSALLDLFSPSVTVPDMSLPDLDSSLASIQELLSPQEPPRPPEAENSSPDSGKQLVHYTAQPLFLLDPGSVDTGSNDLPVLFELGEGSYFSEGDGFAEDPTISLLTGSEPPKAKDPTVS
ELF4, sequence (Q99607 whole entry): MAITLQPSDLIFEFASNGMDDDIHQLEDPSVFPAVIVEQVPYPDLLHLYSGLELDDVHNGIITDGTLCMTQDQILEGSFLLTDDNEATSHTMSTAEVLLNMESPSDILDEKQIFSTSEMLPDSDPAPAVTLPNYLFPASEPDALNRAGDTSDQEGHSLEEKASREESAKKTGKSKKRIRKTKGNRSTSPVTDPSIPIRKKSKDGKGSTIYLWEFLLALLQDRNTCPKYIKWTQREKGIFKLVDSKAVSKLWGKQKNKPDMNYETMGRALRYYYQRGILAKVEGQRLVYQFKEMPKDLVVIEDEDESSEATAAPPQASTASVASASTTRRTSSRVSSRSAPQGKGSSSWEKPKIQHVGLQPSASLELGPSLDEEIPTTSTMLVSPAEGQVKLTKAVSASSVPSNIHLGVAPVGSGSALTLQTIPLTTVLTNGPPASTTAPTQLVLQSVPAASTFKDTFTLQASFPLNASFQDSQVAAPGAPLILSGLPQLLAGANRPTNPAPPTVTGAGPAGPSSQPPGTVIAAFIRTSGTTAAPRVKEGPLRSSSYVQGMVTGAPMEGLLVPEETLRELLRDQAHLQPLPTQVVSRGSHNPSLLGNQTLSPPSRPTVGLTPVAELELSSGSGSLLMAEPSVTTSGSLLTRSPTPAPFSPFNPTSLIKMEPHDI
ETV6, sequence (P41212 whole entry): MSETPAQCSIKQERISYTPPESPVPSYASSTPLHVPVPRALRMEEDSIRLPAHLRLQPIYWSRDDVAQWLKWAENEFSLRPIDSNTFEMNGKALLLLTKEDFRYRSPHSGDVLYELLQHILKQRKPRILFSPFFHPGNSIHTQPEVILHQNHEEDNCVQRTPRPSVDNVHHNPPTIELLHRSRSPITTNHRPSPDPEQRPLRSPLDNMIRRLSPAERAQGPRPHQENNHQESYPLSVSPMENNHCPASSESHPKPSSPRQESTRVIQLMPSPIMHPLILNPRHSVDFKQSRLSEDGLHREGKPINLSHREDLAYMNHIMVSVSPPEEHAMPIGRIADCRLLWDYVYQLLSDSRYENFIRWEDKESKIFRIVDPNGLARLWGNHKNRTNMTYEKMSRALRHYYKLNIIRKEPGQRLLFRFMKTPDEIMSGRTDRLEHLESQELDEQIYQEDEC

For TCCCAT, the binding signal (FEV) was 1.32 fold enrichment (6-mer frequency, TF over GST control), the binding signal (ETV5) was 1.34 fold enrichment (6-mer frequency, TF over GST control) and the binding signal (HSF1) was 1.21 fold enrichment (6-mer frequency, TF over GST control). For the same sequence, the binding signal (SPIC) was 1.45 fold enrichment (6-mer frequency, TF over GST control), the binding signal (ELF4) was 1.29 fold enrichment (6-mer frequency, TF over GST control) and the binding signal (ELK4) was 1.27 fold enrichment (6-mer frequency, TF over GST control). The binding signal (ETV2) was 1.41 fold enrichment (6-mer frequency, TF over GST control), the binding signal (ELF3) was 1.44 fold enrichment (6-mer frequency, TF over GST control) and the binding signal (CRX) was 1.43 fold enrichment (6-mer frequency, TF over GST control). For the same sequence, the binding signal (ETV1) was 1.37 fold enrichment (6-mer frequency, TF over GST control), the binding signal (ERF) was 1.4 fold enrichment (6-mer frequency, TF over GST control) and the binding signal (ETV3L) was 1.38 fold enrichment (6-mer frequency, TF over GST control). The binding signal (ETS2) was 1.4 fold enrichment (6-mer frequency, TF over GST control), the binding signal (SPDEF) was 1.23 fold enrichment (6-mer frequency, TF over GST control) and the binding signal (ETV7) was 1.28 fold enrichment (6-mer frequency, TF over GST control). The binding signal (ELF5) was 1.44 fold enrichment (6-mer frequency, TF over GST control), the binding signal (ETV3) was 1.32 fold enrichment (6-mer frequency, TF over GST control) and the binding signal (ETV6) was 1.37 fold enrichment (6-mer frequency, TF over GST control).

Source: publication PMC7862700, “An all-to-all approach to the identification of sequence-specific readers for epigenetic DNA modifications on cytosine”
